# From PubChem BioAssay (NCI)
# The panel holds about 83,000 compounds, 20% with a hit somewhere; the sample as a whole holds those more often.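 Step 1: grow cells in 96-well plates. Step 2: add test compound at a single concentration. Step 3: incubate 48 h. Step 4: record percent growth.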 Unmarked numbers belong to inactive results. Calls of active or inactive are those of the source. Rule for the calls: active = growth percent below 10; inactive = the rest.
# Tests used:
# Test in all cases: NCI-60 one-dose screen, 48 h (100 = growth as untreated, 0 = no growth, -100 = all killed)
# Conditions in all cases: 10 µM unless noted
# [1] = test system: DU-145 prostate
# [2] = test system: K-562 leukemia
# [3] = test system: MALME-3M melanoma
# [4] = test system: MDA-MB-231 breast
# [5] = test system: RXF 393 renal
# [6] = test system: SF-268 CNS
# [7] = test system: SF-295 CNS
# [8] = test system: SF-539 CNS
# [9] = test system: UACC-257 melanoma
# [10] = test system: M14 melanoma
# [11] = test system: HCT-15 colon
# [12] = test system: HT29 colon
# [13] = test system: SNB-75 CNS
# [14] = test system: SNB-19 CNS
# [15] = test system: U251 CNS
# [16] = test system: PC-3 prostate
# [17] = test system: SK-MEL-5 melanoma
# [18] = test system: UACC-62 melanoma
# [19] = test system: LOX IMVI melanoma
# [20] = test system: SK-MEL-28 melanoma
SMILES,growth [1],growth [2],growth [3],growth [4],growth [5],growth [6],growth [7],growth [8],growth [9],growth [10],growth [11],growth [12],growth [13],growth [14],growth [15],growth [16],growth [17],growth [18],growth [19],growth [20]
Cc1csc(-c2nnc(Nc3ccc(Oc4ncccc4-c4ccnc(N)n4)cc3)c3ccccc23)c1,55.8%,40%,18.6%,37.7%,8.98% (active),58.3%,60.2%,41.1%,20.8%,15.4%,37.6%,10.1%,61.9%,43.3%,37.7%,59.9%,54.1%,21.1%,25.7%,18.9%
C=CC(=O)N1CCC[C@@H](n2nc(-c3ccc(Oc4ccccc4)cc3)c3c(N)ncnc32)C1,47.9%,8.51% (active),86.8%,56.4%,11%,42%,60.7%,32.9%,26.4%,41.9%,72.6%,30.1%,19.6%,49.8%,48.1%,57.2%,56.1%,20.6%,24.3%,79.2%
CS(=O)(=O)N1CCN(Cc2cc3nc(-c4cccc5[nH]ncc45)nc(N4CCOCC4)c3s2)CC1,18.8%,64%,1.98% (active),51.5%,-23.3% (active),30.3%,3.4% (active),-2.44% (active),14.7%,40%,19.3%,11.4%,-25.6% (active),34.9%,34%,18.2%,33.5%,-14.2% (active),15.5%,10.6%
CO[C@@H](C)Cn1c(=O)n(C)c2cnc3ccc(-c4cncc(C(C)(C)O)c4)cc3c21,13%,14.8%,-36% (active),6.56% (active),-47.2% (active),7.58% (active),-39.6% (active),-39.5% (active),-16.6% (active),3.8% (active),7.42% (active),2.26% (active),-41.8% (active),8.17% (active),2.44% (active),7.66% (active),-96.5% (active),-37.6% (active),-33.8% (active),-8.17% (active)
Cc1ccc(NC(=O)Nc2ccc(Nc3ncnc4sc5c(c34)CCOC5)cc2)cc1Cl,114%,108%,98.2%,88.5%,95.5%,103%,96%,84.4%,88.8%,99.1%,106%,81.2%,69.8%,103%,87.7%,81.2%,95%,95.4%,97.3%,111%
CCCCn1c(C)nc2ccc(Nc3nc(N4CCN(C)CC4)nc4nc[nH]c34)cc21,91.8%,83.2%,102%,86.2%,95%,73.2%,105%,87.6%,101%,107%,110%,90.9%,63.5%,95.6%,82.9%,84.2%,86.8%,91.9%,83.9%,109%
C=CC(=O)Nc1cc2c(Nc3ccc(F)c(Cl)c3)ncnc2cc1C#CC(C)(C)N1CCN(C)CC1,-98.9% (active),-30.7% (active),-85.3% (active),-90.1% (active),-98.6% (active),-94.3% (active),-97.4% (active),-100% (active),-86.2% (active),-90% (active),-78% (active),-70.4% (active),-99.8% (active),-98.9% (active),-94.8% (active),-87.4% (active),-98.4% (active),-94.6% (active),-91.4% (active),-96.9% (active)
CN[C@@H]1C[C@H]2O[C@@](C)([C@@H]1OC)n1c3ccccc3c3c4c(c5c6ccccc6n2c5c31)C(=O)N[C@H]4O,3.62% (active),-15.6% (active),-81.2% (active),-48.5% (active),-94.3% (active),-66.5% (active),-75.8% (active),-88.4% (active),-88.4% (active),-56.6% (active),-16.8% (active),-16.7% (active),-98.9% (active),-34.4% (active),-85.3% (active),4.43% (active),-98.9% (active),-63.1% (active),-85.5% (active),-61.3% (active)
Cc1cc(C2(c3ccc(O)c(C)c3)OS(=O)(=O)c3ccccc32)ccc1O,122%,104%,91.7%,102%,98.5%,112%,105%,99%,100%,99.9%,117%,115%,91.6%,105%,107%,90.8%,103%,107%,104%,113%
CO[C@H]1C[C@@H]2CC[C@@H](C)[C@@](O)(O2)C(=O)C(=O)N2CCCC[C@H]2C(=O)O[C@H]([C@H](C)C[C@@H]2CC[C@@H](OP(C)(C)=O)[C@H](OC)C2)CC(=O)[C@H](C)/C=C(\C)[C@@H](O)[C@@H](OC)C(=O)[C@H](C)C[C@H](C)\C=C/C=C/C=C/1C,46%,48.4%,40.4%,71.7%,18.9%,62.9%,23.5%,41.8%,30.7%,66.4%,47.6%,40.3%,17.6%,53%,40.4%,42.2%,51.6%,39.5%,42.7%,54.4%
Brc1ccc([I+]c2ccc(Br)cc2)cc1,52.6%,9.03% (active),35.7%,15.1%,40.6%,-56.7% (active),27.5%,27.3%,27%,10.3%,49.3%,5.37% (active),-82.2% (active),-92.4% (active),-85% (active),24.7%,-82.9% (active),27%,20.4%,-14.6% (active)
Cc1cc(O)cc(-c2c(-c3ccnc(-c4cccnc4)c3)cnn2C)c1,70.4%,57.8%,49.7%,60.2%,54.4%,72.8%,59.2%,42.7%,83.1%,66%,74%,60.7%,16.4%,96.4%,69.3%,47.8%,56.5%,62.1%,61.5%,60.8%
COC(=O)[C@@H](OC)[C@@H]1Cc2cc3cc(OC4CC(OC5CC(O)C(O)C(C)O5)C(O)C(C)O4)c(C)c(O)c3c(O)c2C(=O)[C@H]1OC1CC(OC2CC(OC3CC(C)(O)C(O)C(C)O3)C(O)C(C)O2)C(O)C(C)O1 (stereo not given in full),10.2%,4.16% (active),-58% (active),-8.44% (active),-73% (active),3.86% (active),-10.6% (active),-41.6% (active),-11.2% (active),-71.5% (active),7.16% (active),3.61% (active),-79.3% (active),4.99% (active),2.62% (active),-23.3% (active),-69.5% (active),-58.5% (active),-24% (active),-38% (active)
COc1ccc(S(=O)(=O)N(C(C)=O)c2ccccc2/C=C/c2cc[n+]([O-])cc2)cc1,16%,7.61% (active),47%,45.6%,-5.21% (active),34.6%,13.7%,-30.4% (active),65.5%,-14.3% (active),17.9%,1.49% (active),4.75% (active),25.4%,9.19% (active),17.9%,7.61% (active),37.1%,18%,45.4%
C[C@@]1(C(=O)Nc2ccc(F)nc2)CCCN1c1nc(Nc2cc(C3CC3)[nH]n2)c2cccn2n1,38.9%,27.3%,55.3%,20.7%,-45.9% (active),15.5%,-13.2% (active),16.3%,22.1%,21.6%,26.5%,-31.8% (active),-53.2% (active),55.2%,32.3%,30.8%,48.1%,17.5%,-35.5% (active),43.6%
